The results in this text go back to ChEMBL document CHEMBL3433997, “St. Jude Leishmania screening dataset” (2016).

Molecules are shown by their SMILES. Where “and” joins values, the source holds several entries; their conditions need not be identical. Equal entries are not always repeated.

Holding throughout (type): functional
Assay [1] deals with Solute carrier family 2, facilitated glucose transporter member 1 (Homo sapiens) (UniProt P11166). Put plainly: ST_JUDE_LEISH: Cytotoxicity at 2uM final concentration against transgenic Leishmania Mexicana promastigotes LmGLUT1 that are glucose transport deficient and complemented with the human glucose transporter GLUT1. Activity is measured by DNA content using SYBR green in vitro.
Chain of Solute carrier family 2, facilitated glucose transporter member 1 (Homo sapiens) (P11166 whole entry): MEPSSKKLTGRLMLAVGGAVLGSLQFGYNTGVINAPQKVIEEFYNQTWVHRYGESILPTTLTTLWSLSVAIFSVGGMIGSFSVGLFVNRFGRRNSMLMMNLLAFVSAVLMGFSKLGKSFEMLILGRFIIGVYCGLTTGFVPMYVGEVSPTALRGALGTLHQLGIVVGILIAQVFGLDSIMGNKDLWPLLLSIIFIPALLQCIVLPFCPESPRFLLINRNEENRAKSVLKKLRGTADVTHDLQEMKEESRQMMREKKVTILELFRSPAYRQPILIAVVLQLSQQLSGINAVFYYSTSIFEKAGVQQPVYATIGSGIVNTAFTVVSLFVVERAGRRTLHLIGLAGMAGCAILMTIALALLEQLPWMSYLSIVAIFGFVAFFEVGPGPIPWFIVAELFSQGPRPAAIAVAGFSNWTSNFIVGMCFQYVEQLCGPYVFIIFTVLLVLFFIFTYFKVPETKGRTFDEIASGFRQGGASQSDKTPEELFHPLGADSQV

For assay [2], the target named is Hexose transporter 1 (Plasmodium falciparum) (UniProt O97467). Put plainly: ST_JUDE_LEISH: Cytotoxicity at 2uM final concentration against transgenic Leishmania Mexicana promastigotes LmPfHT that are glucose transport deficient and complemented with the Plasmodium falciparum hexose transporter. Activity is measured by DNA content using SYBR green in vitro.
Assay [3] has as its target Glucose transporter (Leishmania mexicana) (UniProt O61059). Put plainly: ST_JUDE_LEISH: Cytotoxicity at 2uM final concentration against transgenic Leishmania Mexicana promastigotes LmGT2 that are glucose transport deficient and complemented with the L. Mexicana glucose transporter 2. Activity is measured by DNA content using SYBR green in vitro.

Turning to `CCCn1c(O)nnc1SCC(=O)Nc1cc(Cl)ccc1Cl`, the inhibition is -1.37% in assay [1], -0.49% in assay [2] and -0.21% in assay [3].
With `Brc1ccc(Nc2ccnc3cc(-c4nccs4)ccc23)cc1Oc1ccnc2cc(-c3nccs3)ccc12`, the inhibition is 1.77% in assay [1], 2.1% in assay [2] and -0.86% in assay [3].
For `Cc1cc(Nc2c(C(N)=O)cnc3cc(-c4ccoc4)ccc23)ccc1N1CCN(C)CC1`, in that order: -1.39%, -0.31% and -0.69%.
For `O=C(Nc1ccccc1)N(Cc1ccccc1-c1cccc(CNC2CCCC2)c1)C1CCN(Cc2ccccc2)CC1` the same measures were 0.15%, 1.64% and 4.91%.
For `CCCCc1ccc(S(=O)(=O)Nc2ccc3c(c2)CCN(Cc2c[nH]c4cnccc24)CC3)cc1` the same measures were -1.78%, -0.79% and 5.76%.
For the molecule `Cc1cc(=O)c2cc(-c3ccc(OC(F)(F)F)cc3)ccc2[nH]1`, the inhibition was -2.2% in assay [1], 0.49% in assay [2] and -0.86% in assay [3].
For `COc1ccc(CNC2CCN(C)CC2)cc1-c1ccc(S(=O)(=O)NCc2cccnc2)s1`, in that order: -1.99%, 0.85% and 5.84%.
For `O=C(Nc1ccc(C(F)(F)F)cc1)Nc1ccccc1N1CCNCC1` the same measures were 2.1%, 1.1% and 6.58%.
For `COc1ccccc1CNC(=O)c1cc(OC)c(OC)cc1NC(=O)c1cccs1` the same measures were 10.5%, 6% and 4.4%.
`CC(=O)Nc1ccc(C(=O)Nc2ccc(-c3cccc(-c4nc5cccc(C)c5[nH]4)c3)cc2)cn1`: the inhibition in assay [1] was -3.82%; in assay [2], -0.04%; in assay [3], -3.28%.
With `COc1ccccc1C1CCN(C2CCC(NC(=O)c3cc(-c4ccc(Cl)cc4)cs3)CC2)CC1` (stereo unspecified), the inhibition is -0.61% in assay [1], 2.96% in assay [2] and 0.71% in assay [3].
For `Fc1ccc(C=NN=c2cc[nH]c3ccc(C(F)(F)F)cc23)cc1`, in that order: 6.39%, 6.15% and 5.46%.
For `CC1CNC(c2ccc(NC(=O)Nc3ccc(C4=NC(C)CN4)cc3)cc2)=N1` (stereo unspecified), in that order: 4.6%, 5.64% and 3.84%.
With `O=c1c2c([nH]c3cc(Cl)ccc13)CCCC2`, the inhibition was 4.95% in assay [1], 3.08% in assay [2] and 3.09% in assay [3].
For the molecule `O=C(NCCCCN1CCCC2c3cccc(O)c3CCC21)c1ccc(-c2ccccc2)cc1` (stereo unspecified), the values for the inhibition in assay [1], in assay [2] and in assay [3] were 0.9%, -0.26% and -0.23%, respectively.
For `O=C(Nc1cccc(CN2CCCN(Cc3ccc(O)cc3)CC2)c1)c1ccc(Cl)c(Cl)c1`, in that order: 10.6%, 11% and 5.2%.
For `O=c1c2ccccc2[nH]c2nc3ccccc3c(Nc3ccccc3)c12`, in that order: 10.2%, 12.5% and 8.59%.
On to `Cc1nc2ccc(F)cc2n1C1CCN(C(=O)Cc2ccc(F)c(F)c2)CC1`, for which the values for the inhibition in assay [1], in assay [2] and in assay [3] were -1.6%, -1.91% and 1.89%, respectively.
For `CC(C)(C)CNc1noc(-c2sccc2Br)n1`, the inhibition was -0.27% in assay [1], -0.43% in assay [2] and -0.7% in assay [3].
For `CC(O)C1CCCCN1C(=O)c1cccc(-c2cccc(-c3nc4cc(F)ccc4[nH]3)c2)c1` (stereo unspecified) the same measures were 3.45%, 3.21% and 1.62%.
For `C=CCn1c(Cc2ccccc2)nnc1Sc1ccc(C#N)c([N+](=O)[O-])c1`, in that order: 3.36%, 3.11% and 2.02%.
For `O=C(Nc1ccc(Cn2ncc(N3CCCNCC3)c(Cl)c2=O)cc1)Nc1ccc(C(F)(F)F)cc1` the same measures were 3.47%, 4.5% and -0.44%.
Regarding `O=C(NCC1COc2ccccc2O1)c1cnc2c(c1)nc(-c1c[nH]c(-c3ccccc3)n1)n2CCSCc1c(F)cccc1Cl` (stereo unspecified), the inhibition in assay [1] came to 4.51%; in assay [2], 3.79%; in assay [3], 3.91%.
For `Cc1cnc(NC(=O)c2cn(-c3ccccc3)nc2-c2cccs2)s1`, in that order: 14.6%, 13.2% and 13.9%.
For `COc1cc2c(cc1OC)CN(CCc1ccc(NC(=O)c3cc4cc(OC(F)(F)F)ccc4[nH]3)cc1)CC2` the same measures were 3.34%, 3.67% and 1.17%.
`O=C(Nc1ccon1)c1cc(-c2cccnc2)nc2ccc(Br)cc12`: the inhibition in assay [1] was 2.83%; in assay [2] it was 5.32%; in assay [3], 0.72%.
For `O=C(Nc1ccc(OC2CCN(Cc3ccccc3)CC2)c(Cl)c1)c1ccc(F)cc1` the same measures were 2.05%, 2% and 1.68%.
Take `O=C(Nc1cccc(-c2cccc(-c3nc4ccccc4[nH]3)c2)c1)NC1CC1c1ccccc1` (stereo unspecified): the inhibition is 6.53% and 2.58% in assay [1]; 5.02% and 2.99% in assay [2]; 5.79% and 7.12% in assay [3].
In the case of `CC(C)COc1ccc(Cl)cc1Cc1ccc(-c2nc3cc(N4CCN(C)CC4)ccc3[nH]2)o1`, the values for the inhibition in assay [1], in assay [2] and in assay [3] were 4.56%, 1.63% and 2.01%, respectively.
For `CC(=Nc1ccc(Cl)c(Cl)c1)N(C)C` the same measures were 0.17%, 0.54% and 0.02%.
For `Oc1cccc(Nc2nc(NCc3ccccc3)c3ccccc3n2)c1`, the results for the inhibition in assay [1], in assay [2] and in assay [3] were 22.9%, 19.9% and 11.8%, respectively.
As for `CN(C)C(=O)n1cnc(S(=O)(=O)N(C)c2ccc(Cl)cc2)n1`, the inhibition in assay [1] came out at 5.67%; in assay [2], 6.99%; in assay [3] it was 4.38%.
For `CN1CCN(c2ccnc3ccc(NC(=O)Nc4cccc5c(C#N)cccc45)cc23)CC1` the same measures were 2.25%, 2.35% and 2.75%.
For `N#Cc1ccc(N/C(=N\c2cccc(Cl)c2Cl)NC2Cc3ccccc3C2)c(O)c1` the same measures were 2.33%, 2.84% and 3.97%.
For `COc1cc2c(cc1C(F)(F)F)N(C(=O)Nc1cc(-c3ccncc3)cc(-c3cccnc3)c1)CC2`, in that order: 3.84%, -0.38% and -0.7%.
As for `O=C(Cc1cccc(O)c1)NCC(Cc1ccc(O)cc1)c1ccccc1` (stereo unspecified), the figures for the inhibition in assay [1], in assay [2] and in assay [3] were 0.64%, -0.06% and 0.22%, respectively.
As for `Clc1ccc(CNCC2CCN(CC3CCCCC3)CC2)cc1Cl`, the figures for the inhibition in assay [1], in assay [2] and in assay [3] were -1.58%, 0.7% and 0.64%, respectively.

As usually defined, the inhibition is the change of the read-out against control, counted positive when it falls.
